Molecules are shown by their SMILES. Among all 320,000 compounds or so, about 8,000 (2.5%) were called active. Many of the other results were omitted from the sample, so actives are more common in it than they were. Values without a mark were called inactive. Rule as the data show it: active = activation above about 47%; inactive = the rest.

Sequence of Aryl hydrocarbon receptor (Homo sapiens) (P35869 whole entry, looked up): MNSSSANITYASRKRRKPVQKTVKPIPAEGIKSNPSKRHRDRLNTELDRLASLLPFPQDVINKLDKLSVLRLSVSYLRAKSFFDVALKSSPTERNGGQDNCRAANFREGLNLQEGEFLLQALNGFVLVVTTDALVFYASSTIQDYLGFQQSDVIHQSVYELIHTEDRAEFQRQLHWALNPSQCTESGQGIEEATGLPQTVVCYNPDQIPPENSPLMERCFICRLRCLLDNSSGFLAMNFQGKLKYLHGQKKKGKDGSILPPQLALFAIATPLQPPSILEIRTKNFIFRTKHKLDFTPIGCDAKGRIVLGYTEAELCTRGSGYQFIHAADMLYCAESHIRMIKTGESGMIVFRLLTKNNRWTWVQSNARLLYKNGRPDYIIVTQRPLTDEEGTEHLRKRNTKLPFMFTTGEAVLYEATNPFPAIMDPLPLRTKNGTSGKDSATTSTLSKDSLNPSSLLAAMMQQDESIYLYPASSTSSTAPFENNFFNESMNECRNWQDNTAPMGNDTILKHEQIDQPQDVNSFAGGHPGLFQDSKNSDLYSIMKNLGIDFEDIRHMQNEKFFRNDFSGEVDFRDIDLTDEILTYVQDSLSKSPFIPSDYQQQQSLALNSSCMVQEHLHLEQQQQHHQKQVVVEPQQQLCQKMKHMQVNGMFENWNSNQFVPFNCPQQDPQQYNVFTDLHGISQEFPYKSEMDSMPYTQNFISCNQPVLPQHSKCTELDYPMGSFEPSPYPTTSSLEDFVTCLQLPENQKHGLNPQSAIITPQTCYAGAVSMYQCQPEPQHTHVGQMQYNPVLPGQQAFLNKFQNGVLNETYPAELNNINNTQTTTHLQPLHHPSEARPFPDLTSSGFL

The assay addresses Aryl hydrocarbon receptor (Homo sapiens) (UniProt P35869). Kind of assay: AHR activators, primary screen, cell-based, luminescence, luciferase reporter, human (AID 2796).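 Also: 0% = vehicle wells and 100% = reference agonist.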 The settings on record: AHR-responsive luciferase reporter cells, at 5 µM, hits give high values. A general note: In a reporter assay the amount or activity of a reporter protein is the signal.
Consider `CC1=NN(C(=O)CCc2ccccc2O)C(O)(C(F)(F)F)C1` (centres undefined), for which the activation was -1.07%.

In the case of `COC(=O)Cc1ccc(OCC(=O)Nc2ccc(OC(F)(F)F)cc2)cc1`, the activation is 1.97%.

On to `CC(Oc1cccc(NC(=O)c2cccs2)c1)C(=O)c1ccccc1` (centres undefined), for which the activation is 5.22%.

On to `Cc1ccc(-c2csc(-c3c[nH]c4ccccc34)n2)cc1`, for which the activation was 74.3% (active).

`Cc1cc(NS(=O)(=O)c2ccc(NC(=S)NC(=O)c3ccc(F)cc3Cl)cc2)no1`: the activation was 17.3%.

In the case of `O=C1C=C(c2ccc(Cl)cc2)C(=O)N1Nc1ccccc1`, the activation was -0.76%.

As to `O=C(Nc1cccc2cccnc12)c1cccc(Cl)c1`, the activation is 59.2% (active).

As to `CCn1c(=O)cc(SCC(=O)NCc2ccc3c(c2)OCO3)c2ccccc21`, the activation is 6.43%.

Regarding `N#C/C(=C(/O)Cc1cccc2ccccc12)c1nc2ccccc2s1`, the activation is 9.95%.

Take `CCOC(=O)c1c(C)[nH]c(C(=O)COc2ccc3c(c2)OCO3)c1C`: the activation is 30.7%.

For `COc1ccc(N(CC(=O)N/N=C/c2cccs2)S(=O)(=O)c2ccc(OC)c(OC)c2)cc1`, the activation was 1.41%.

For the compound `COc1ccc(OC)c(-c2csc(NC(=O)COC(=O)C3CC3)n2)c1`, the activation is -1.02%.

Consider `COc1cc(OC)cc(-c2sc3ccc(OC)cc3c2-c2ccc3cc[nH]c3c2)c1`, for which the activation is 13%.

For the compound `N#CC1(C#N)C(C(=O)C23CC4CC(CC(C4)C2)C3)C12CCOCC2` (centres undefined), the activation was -2.81%.

In the case of `Brc1cnc2ccccc2c1N1CCCCC1`, the activation was -3.31%.

With `CCC(C)C(=O)Nc1cc([N+](=O)[O-])ccc1Cl` (centres undefined), the activation was 12%.

In the case of `S=c1nc2ccccc2c2nc(-c3cccnc3)[nH]n12`, the activation is 83.8% (active).

With `CCOc1ccc(Nc2oc(Cc3ccccc3)nc2C#N)cc1`, the activation was 58.1% (active).

On to `CC(C)Cn1c(CCC(=O)O)ccc1-c1cccs1`, for which the activation is -1.84%.

Turning to `COc1cccc(OCc2cc(/C=N/NC(=O)c3nc(Cl)c(Cl)c(N)c3Cl)ccc2OC)c1`, the activation is 73.8% (active).

For `Cc1ccc(C(=O)Nc2ccc3c(c2)OCO3)cc1S(=O)(=O)N1CCCCC1`, the activation was 38.4%.

For `O=C(Cc1nc2ccccc2[nH]c1=O)c1ccc(Cl)cc1`, the activation was 57.9% (active).

In the case of `COc1ccc(N(CC(=O)NC2CCCCC2)C(=O)CNC(=O)c2ccco2)c(OC)c1`, the activation is 0.47%.

As for `Cc1cccc(C)c1NC(=O)C1CCCN1C(=O)OC(C)(C)C` (centres undefined), the activation was 4.06%.

For the compound `CC(NC(=O)CN1CCN(Cc2ccc(Cl)cc2)C1=O)c1ccc2c(c1)OCCO2` (centres undefined), the activation is 0.39%.

For `CCSc1nc2c(c(=O)[nH]1)C(c1cccnc1)C(C(=O)OC(C)C)=C(C)N2` (centres undefined), the activation is 0.13%.

On to `CCOC(=O)N1CCN(C(=O)COCc2cc(-c3ccc4c(c3)OCO4)on2)CC1`, for which the activation is 0.94%.

Take `O=C(COc1ccc(Br)cc1F)NCC1(N2CCCCC2)CCCCC1`: the activation is -0.81%.

In the case of `CCOCCn1c(-c2ccccc2)nc2ccccc21`, the activation was -0.77%.

On to `Cc1ccc(-c2nc(C#N)c(NCCCn3ccnc3)o2)cc1`, for which the activation is 124% (active).

Turning to `CCOC(OCC)c1ccc(/C=C\c2nccc(N)n2)cc1`, the activation was 2.83%.

As to `Cc1cccc(C)c1NC(=O)CNC(=O)c1c(C)nn(-c2ccccc2)c1C`, the activation is 0.83%.

`O=C1CC2(CCCC2)C(=O)N1CN1CCN(S(=O)(=O)c2ccc(F)cc2F)CC1`: the activation was 1.21%.

On to `CCC(=O)N(Cc1cc2ccccc2[nH]c1=O)c1ccc(OC)cc1`, for which the activation is 3.79%.

With `CSc1ccc(/C=N/NC(=O)c2cccc(Cl)c2)cc1`, the activation is 13.9%.

In the case of `NC(=O)c1cc2ccccc2o/c1=N/NC(=O)c1cccc(F)c1`, the activation is 52.6% (active).

For the compound `Cn1ccnc1-c1nnn(-c2ccc(F)cc2)n1`, the activation is -1.09%.

As to `COc1ccc(Nc2ncnc3ccc(Br)cc23)c(OC)c1`, the activation is 52.9% (active).

Take `O=[N+]([O-])c1ccc2oc(-c3cccc(O)c3)nc2c1`: the activation was 78% (active).

On to `CCOC(=O)C1CCN(S(=O)(=O)c2ccc3c(c2)N(C)C(=O)CC(=O)N3C)CC1`, for which the activation is -0.75%.

`Brc1ccc(Nc2c3c(nc4ncnn24)CCC3)cc1`: the activation is 104% (active).

As to `COc1cccc(-n2c(SCC(=O)NC3CCCCC3)nc3n[nH]c(C)c3c2=N)c1`, the activation was 104% (active).

With `Cc1cccc(C(=O)N2CCN(S(=O)(=O)N3CCCCC3)CC2)c1`, the activation is 0.85%.

Consider `Cc1ccc(-c2csc(-c3cc(C)on3)n2)cc1`, for which the activation was -2.07%.

As to `CCOc1ccccc1C1NC(=O)NC(C)=C1C(=O)OCc1ccco1` (centres undefined), the activation was -1.31%.

As to `CCCCSc1nnc(-c2ccc(C)cc2)o1`, the activation was -1.09%.

For `COc1ccc(C(=O)N/N=C(\C)CC(=O)Nc2ccc(Cl)cn2)cc1`, the activation is 13.8%.

Turning to `Cc1cc(C(=O)COc2ccccc2[N+](=O)[O-])c(C)n1-c1cccc(S(=O)(=O)N2CCOCC2)c1`, the activation is 10.1%.

For `COc1ccc(C2Nc3ccccc3C(=O)N2c2ccc(Cl)cc2)cc1Cn1cc([N+](=O)[O-])cn1` (centres undefined), the activation was 57.9% (active).

Regarding `O=C(Cc1ccccc1)NNC(=O)C1CCN(c2ncccn2)CC1`, the activation was 0.76%.

`COc1ccc(N(CC(=O)N2CCOCC2)S(=O)(=O)c2ccccc2)cc1Cl`: the activation was 0.59%.

Turning to `Cc1cc2c(cc1S(=O)(=O)NCc1ccc(Cl)cc1)OCC(=O)N2`, the activation is 1%.

As to `CCCNC(=O)c1ccc(N2CCC3(CC2)CC(c2cccc(Br)c2)=NO3)c(NC(=O)c2ccco2)c1`, the activation is -6.12%.

Turning to `O=C(Cn1nnc(N2CCCCC2)n1)c1ccc(Cl)c(Cl)c1`, the activation is -3.18%.

Regarding `Cc1ccc(O)c(CCc2ccccc2)n1`, the activation is 21.5%.

On to `O=C1OC[C@@H]2CCCN2C(=O)[C@H](CC(=O)N(CCO)Cc2ccccc2)C/C=C\CC[C@@H]1Cc1ccc(F)cc1`, for which the activation is -2.45%.

In the case of `CCCCn1nc(C(=O)Nc2ccc(S(=O)(=O)Nc3ncccn3)cc2)c2ccccc2c1=O`, the activation was 2.56%.

On to `CCOC(=O)c1cc2c(=O)[nH]c(C(Cl)(Cl)Cl)nc2o1`, for which the activation was -0.93%.

On to `Cc1ccc(C(=O)Nc2ccccc2-c2ccccc2)cc1S(=O)(=O)Nc1ccccc1`, for which the activation was 2.25%.

For the compound `CCCCNC(=O)C1CCCN(S(=O)(=O)c2ccc(S(=O)(=O)NCC(C)C)cc2)C1` (centres undefined), the activation was -3.28%.

For `CCOC(=O)C1CCN(C(=O)C2CCCN(S(=O)(=O)c3ccc(OC)c(Cl)c3)C2)CC1` (centres undefined), the activation was 1.31%.

For `N#CCSc1nc2ccc(N3CCOCC3)cc2c(=O)n1CCc1ccccc1`, the activation was 1.4%.

In the case of `Cc1ccc(SCC2=NNC(=O)C2)cc1`, the activation is -1.28%.

Turning to `O=C(Nc1nnc(COc2ccccc2)s1)Nc1ccccc1F`, the activation is 10.9%.

The record behind these values is PubChem BioAssay AID2796 (The Scripps Research Institute Molecular Screening Center, 2010).
